Article PMC4336329 (PLoS ONE, 2015)
In all, about 310,000 compounds went through this assay and about 2,200 (0.71%) showed an effect of 50% or more. Effects have a minus sign here. Many of the other results were omitted from the sample, so strong results are more common in it than they were.

Each molecule was assayed against human ether-à-go-go-related gene (hERG) potassium channel (human, UniProt Q12809) (assay: primary screen, population patch clamp on CHO cells stably expressing hERG; higher = less effect of the substance).
Sequence of human ether-à-go-go-related gene (hERG) potassium channel (Q12809 whole entry, looked up): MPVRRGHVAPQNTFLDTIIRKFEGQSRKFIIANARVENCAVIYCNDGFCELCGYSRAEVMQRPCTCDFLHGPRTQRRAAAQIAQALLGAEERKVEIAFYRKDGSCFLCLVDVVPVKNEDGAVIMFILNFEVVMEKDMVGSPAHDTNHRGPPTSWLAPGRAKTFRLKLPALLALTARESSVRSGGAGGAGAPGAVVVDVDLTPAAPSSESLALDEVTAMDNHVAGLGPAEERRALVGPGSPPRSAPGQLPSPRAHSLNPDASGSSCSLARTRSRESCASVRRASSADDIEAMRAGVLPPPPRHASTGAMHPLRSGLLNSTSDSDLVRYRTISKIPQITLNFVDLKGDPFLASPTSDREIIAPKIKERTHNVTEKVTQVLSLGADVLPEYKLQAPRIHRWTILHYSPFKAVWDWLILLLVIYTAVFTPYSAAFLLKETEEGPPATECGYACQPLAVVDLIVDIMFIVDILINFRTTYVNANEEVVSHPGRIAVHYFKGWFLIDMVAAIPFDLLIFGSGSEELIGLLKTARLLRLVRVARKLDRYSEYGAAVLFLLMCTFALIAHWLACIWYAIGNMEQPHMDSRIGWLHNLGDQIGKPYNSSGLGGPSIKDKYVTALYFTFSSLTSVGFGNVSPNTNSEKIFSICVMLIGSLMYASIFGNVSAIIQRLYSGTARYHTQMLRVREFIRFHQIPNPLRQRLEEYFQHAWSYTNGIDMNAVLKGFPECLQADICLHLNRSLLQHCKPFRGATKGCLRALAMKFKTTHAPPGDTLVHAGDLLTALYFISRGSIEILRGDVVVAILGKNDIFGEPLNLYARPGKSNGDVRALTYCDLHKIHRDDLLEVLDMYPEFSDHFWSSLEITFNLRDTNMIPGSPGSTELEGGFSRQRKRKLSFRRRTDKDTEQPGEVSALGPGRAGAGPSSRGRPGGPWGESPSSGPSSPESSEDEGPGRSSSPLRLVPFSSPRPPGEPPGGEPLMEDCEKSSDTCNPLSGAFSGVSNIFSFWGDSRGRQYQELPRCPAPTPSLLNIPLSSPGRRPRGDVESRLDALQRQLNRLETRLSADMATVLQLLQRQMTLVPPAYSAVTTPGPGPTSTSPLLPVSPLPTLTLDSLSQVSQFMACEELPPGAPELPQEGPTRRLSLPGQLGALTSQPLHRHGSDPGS

Row | Compound | hERG current change (%, negative = inhibition) at 1uM [%]
1 | COc1ccc(COc2ccsc2C(=O)Nc2ccc(Cl)c(Cl)c2)cc1 | 13.6
2 | CCN1CCCC1Cn1cnc2c([nH]c3ccc(C)cc32)c1=O (stereo not drawn) | -63.4
3 | CC1(C)Cc2cccc(OCC(=O)N3CCN(c4ccc([N+](=O)[O-])cc4)CC3)c2O1 | -51.8
4 | O=C(CCNC(=O)c1ccccc1Cl)NCC1CCCO1 (stereo not drawn) | -9.04
5 | CN1/C(=C/C=C(C#N)C#N)C(C)(C)c2ccccc21 | 10.9
6 | Cc1ccc(Nc2nc(NCCCN3CCOCC3)nc(N)c2[N+](=O)[O-])cc1 | -56.2
7 | CNC(=O)NC(=O)C(C)N1CCN(C/C=C/c2ccccc2)CC1 (stereo not drawn) | -32.1
8 | COc1ccc(C(=O)N2CCN(c3ccc(F)cc3)CC2)cc1S(=O)(=O)NC1CC1 | -17.3
9 | Br.CCCCn1c(=N)n(CC(=O)c2ccc(OC)cc2)c2ccccc21 | -62.2
10 | COc1cccc(OCC(O)CN2CCN(c3ccc(Cl)cc3)CC2)c1 (stereo not drawn) | -14.1
11 | CC[N+](C)(C)CCN(Cc1ccc(Cl)cc1)c1ccccn1.[Br-] | -33.2
12 | CC(=O)Nc1ccc(S(=O)(=O)Nc2ccc(-c3ccc4nnc(C)n4n3)cc2)cc1 | -3.52
13 | CC(C)Cc1ccc(CN2CCCC(NC(=O)c3ccoc3)C2)cc1 (stereo not drawn) | -7.26
14 | Cc1cc2nc(-c3ccc(SCc4ccc(C(=O)O)cc4)nc3)[nH]c2cc1C | 14.5
15 | CC(=O)N1CCC2(CC1)CC(=O)c1cc(Cl)ccc1O2 | -7.88
16 | COc1ccc(/C=N/NC(=O)c2cccnc2)cc1CN1CCN(c2ccc(F)cc2)CC1 | -0.578
17 | Brc1ccccc1OCCCN1CCCC1.O=C(O)C(=O)O | 8.64
18 | O=C(N/N=C/c1cc2c(cc1[N+](=O)[O-])OCO2)c1ccccn1 | 10.1
19 | CCN1CCCC1CNC(=O)c1cc2cc(OC)c(OC)cc2[nH]1 (stereo not drawn) | 16.2
20 | CCCCN(C)Cc1c(C)[nH]c2c(ccc3ccccc32)c1=O | -56.1
21 | CCn1ccnc1CN1CCC(n2nccc2NC(=O)CCc2ccccc2)CC1 | 15.9
22 | O=C1OC(NC(=O)c2ccccc2)C(n2cc(CO)nn2)=C1Cl (stereo not drawn) | -3.22
23 | CCN(C(=S)Nc1ccc(Oc2ccccc2)cc1)c1ccccc1 | 21.1
24 | CCOC(=O)c1ccc(NC(=S)N(CCCN2CCN(CC)CC2)Cc2ccco2)cc1 | -45.4
25 | Cc1ccc(-c2cc(C(F)(F)F)n3nc(C(=O)Nc4ccon4)cc3n2)cc1C | 7.99
26 | O=C(CN1CCCC1)Nc1ccccc1Sc1ccc(Cl)cc1 | -0.77
27 | O=C1CCC(C(=O)N2CCC(CO)(Cc3ccc(Cl)cc3)CC2)=NN1 | 2.9

Row | Compound | hERG current change (%, negative = inhibition) at 1uM [%]
28 | Cn1c(Nc2ccc(F)cc2)nc2ccccc21 | -77.5
29 | COc1ccc(C2CC(=O)N(CCC[NH+](C)CCc3ccc(OC)c(OC)c3)C2)cc1.O=C([O-])C(=O)[O-] (stereo not drawn) | -72.9
30 | O=[N+]([O-])c1ccc2oc(C3CCCCC3)nc2c1 | 14.4
31 | CC(=O)Nc1cccc(OCc2c(F)cccc2Cl)c1 | 4.98
32 | COc1ccc2[nH]c(CN3CCN(CC(C)C)C(CCO)C3)c(C)c2c1 (stereo not drawn) | 5.18
33 | COc1ccc(CN2CCC(Cc3ccccc3)CC2)cc1OC.O=C(O)C(=O)O | -32.9
34 | CCOc1ccc(NC(=O)CN2CCN(CC(=O)Nc3ccc4c(c3)OCO4)CC2)cc1 | -80.9
35 | COc1ccccc1N1CCc2c(C)nc3c(OC)cccc3c21 | -23.1
36 | C[C@H](NC(=O)c1nc[nH]c1C(=O)N[C@@H](Cc1ccccc1)C(=O)OCc1ccccc1)C(=O)OC(C)(C)C | 10.7
37 | CCOC(=O)C1CCN(CC(O)COc2ccc(C(=O)CC)cc2)CC1.Cl (stereo not drawn) | -49.5
38 | Clc1ccc(-c2nnc(NCc3ccccc3)c3ccccc23)cc1 | 4.55
39 | Nc1nnc(SCC(=O)OCc2ccccc2)s1 | 14.4
40 | Cc1noc(N)c1C(=O)Nc1ccc(C(C)(C)C)cc1 | -5.42
41 | O=C(c1cccc(S(=O)(=O)N2CCOCC2)c1)N(Cc1ccco1)Cc1cccs1 | -6.4
42 | C=CC(=O)NC(C)(C)CCN1CCOCC1 | 8.55
43 | c1ccc2oc(SCc3cn4ccccc4n3)nc2c1 | -12.5
44 | O=C(CC1CCCCC1)NCc1ccco1 | 7.39
45 | CCn1c2ccccc2c2cc(CNCc3ccc(OC)cc3OC)ccc21.O=C(O)C(=O)O | -47.5
46 | O=C(Cn1c(=O)cnc2ccccc21)N1CCN(S(=O)(=O)c2ccccc2Br)CC1 | 36.9
47 | CCCc1cc(=O)n2[nH]c(NCc3c(F)cccc3Cl)nc2n1 | 12.7
48 | CCOc1ccc(NS(=O)(=O)c2ccc(NS(=O)(=O)c3ccc(SC)cc3)cc2)cc1 | 9.23
49 | O=C(COC(=O)C12CC3CC(CC(O)(C3)C1)C2)Nc1ccc(Cl)cc1F | -1.56
50 | CCCCCCCCCCOC(=O)Cn1c(COc2cccc(C)c2)[n+](C)c2ccccc21.[Cl-] | -43.9
51 | CCOC(=O)C1=C(C)OC(N)=C(C#N)C1c1ccc(C)o1 (stereo not drawn) | 7.95
52 | CCCn1c(=N)c(C(=O)NC2CCCC2)cc2c(=O)n3cccc(C)c3nc21 | -84.1
53 | CCc1ccc(C(C(=O)NC2CCCC2)N(Cc2cccnc2)C(=O)c2csnn2)cc1 (stereo not drawn) | 2.84
54 | CC1(C)C(=O)C2(CCCCC2)C(=O)OC1C(=O)c1ccccc1 (stereo not drawn) | 6.81
